# High-throughput results from PubChem BioAssay.
# gsp antag: antagonists of gsp mutant (McCune-Albright syndrome). gsp-mutant cells, cAMP HTRF, 30 min. Potency, µM (doses to about 76.9 µM), for the others: at the top dose activity change, negative = inhibition, hits mostly inhibitors. 0.4% of 340,000 active. AID 624288; calls by dose curve; cell line not stated here;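 note: intracellular cAMP measured with PDE inhibitor Ro 20-1724 present during compound exposure; potency is the fitted concentration of half-maximal effect; % is set by controls: 0 for no effect and ±100 for the full control effect; nearly all actives have a fitted effect of over 65% in size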
#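 Cells, 2000/well, grown 16–24 h in DMEM 10% FBS with 0.5 mg/ml G418, then compounds plus […] (300 uM addition stock), 30 min at 37C. cAMP read by HTRF (cAMP-d2 and anti-cAMP antibody-K in lysis buffer) after 30 min RT.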
# RXFP1 ag: RXFP1 (human) receptor agonism; 0.3% of 370,000 active; AID 2676; Q9HBX9; HEK293T-RXFP1 cAMP TR-FRET, 30 min; response scale: percent of porcine relaxin response, buffer zero; Potency, µM (series often up to 57.5 µM), inactives show at the top dose activation, hits mostly activators; active = well fitted activation curve with a large enough effect; inconclusive = small, poorly fitted or top-dose-only effect; note: potency is the fitted concentration of half-maximal effect; % is set by controls: 0 for no effect and ±100 for the full control effect; nearly all actives have a fitted effect of over 60% in size
# Target sequence (Q9HBX9 whole entry, looked up): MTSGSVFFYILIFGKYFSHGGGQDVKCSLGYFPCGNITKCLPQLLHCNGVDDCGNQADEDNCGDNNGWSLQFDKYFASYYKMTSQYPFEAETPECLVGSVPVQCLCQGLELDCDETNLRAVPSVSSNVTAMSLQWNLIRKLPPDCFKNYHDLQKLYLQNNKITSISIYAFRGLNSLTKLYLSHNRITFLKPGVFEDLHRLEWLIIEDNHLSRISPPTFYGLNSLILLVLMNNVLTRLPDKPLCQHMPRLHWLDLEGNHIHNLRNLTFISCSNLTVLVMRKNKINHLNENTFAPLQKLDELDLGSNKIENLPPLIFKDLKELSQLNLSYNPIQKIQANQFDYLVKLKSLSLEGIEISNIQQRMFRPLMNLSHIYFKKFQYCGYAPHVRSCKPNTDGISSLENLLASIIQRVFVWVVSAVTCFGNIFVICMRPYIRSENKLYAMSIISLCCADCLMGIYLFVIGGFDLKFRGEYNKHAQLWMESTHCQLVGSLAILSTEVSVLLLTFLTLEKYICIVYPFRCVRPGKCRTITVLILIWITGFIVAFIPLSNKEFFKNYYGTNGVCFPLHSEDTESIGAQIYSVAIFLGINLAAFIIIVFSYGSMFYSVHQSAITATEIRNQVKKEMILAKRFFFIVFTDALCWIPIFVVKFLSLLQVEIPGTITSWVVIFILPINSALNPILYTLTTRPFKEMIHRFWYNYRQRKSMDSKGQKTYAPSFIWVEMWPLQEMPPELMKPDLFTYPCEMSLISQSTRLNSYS
#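 HEK293T cells stably expressing RXFP1 were pretreated with the PDE4 inhibitor Ro 20174, exposed to compounds for 30 min at 37C, lysed, and cAMP was read by TR-FRET. Data normalized to buffer (basal) and 29 nM porcine relaxin (100%).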
# gsp agonist: gsp mutant agonism. gsp mutant cells, cAMP HTRF, 30 min. Potency, µM (highest dose often 76.9 µM), without a hit: at the top dose activation (cAMP increase), actives largely listed as activators. 0.13% of 340,000 active; active = well fitted activation curve with a large enough effect; inconclusive = small, poorly fitted or top-dose-only effect, or another doubt; inactive = no such curve, though single readings can be large or run the other way; cell line not stated here;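 note: phosphodiesterase inhibitor Ro 20-1724 added with compounds to block cAMP breakdown; potency is the fitted concentration of half-maximal effect; nearly all actives have a fitted effect of over 60% in size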
#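 Cells in DMEM/10% FBS with G418 were pretreated with compounds in DMSO plus […] (300 uM stock) for 30 min at 37C. cAMP was measured by HTRF (cAMP-d2 plus anti-cAMP antibody-K) after 30 min at room temperature.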
# RXFP1 antag: antagonists of human relaxin receptor RXFP1; activity change, negative = inhibition, % at 57.5 µM; AID 1259400; 0.59% of 350,000 active; HEK293-RXFP1, relaxin-stimulated cAMP HTRF, 30 min; hits give low values;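 active = activity change of -60% or lower, but not beyond a set lower limit; inconclusive = change between -60% and -40%, or beyond the set limit; inactive = change above -40%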; note: % is set by controls: 0 for no effect and ±100 for the full control effect
# Starred values were filed as active, the others as inactive; ? = inconclusive; . = no result given; [ ] = dose if it differs, or a comment. Rows were chosen to be rich in hits. Some 0.9% of all compounds tested hit in one or more screens of this group.
SMILES,gsp antag,RXFP1 ag,gsp agonist,RXFP1 antag
O=C(Nc1ccccc1N1CCOCC1)c1ccccc1NS(=O)(=O)c1ccc(F)c(F)c1,3.5µM*,2%,-32%,2
C=C1c2cccc(O)c2C(O)=C2C(=O)[C@]3(O)C(O)=C(C(N)=O)C(=O)[C@@H](N(C)C)[C@@H]3[C@@H](O)[C@H]12,2%,-1%,.,-70*
COc1cc(/C=N/NC(=O)c2ccccn2)ccc1OC(=O)c1ccc(Br)cc1,-7%,0%,-34%,-34
COc1ccc(NC(=O)CCn2c(=S)[nH]c3ccccc3c2=O)cc1OC,21%,16%,?,-74*
Cn1c(=O)c2sccc2n2c(CCC(=O)NCc3ccc(Cl)cc3)nnc12,.,?,.,3
CCOc1ccccc1OCC1CNCCO1 (centres undefined),.,.,.,-4
CC(=O)Nc1cccc(C(=O)Nc2ccccc2C(=O)O)c1,?,0%,0%,0
CCC(=O)c1ccc(OCC(O)Cn2c(C)nc3ccccc32)cc1 (centres undefined),-39%,3%,28µM*,-16
COc1ccc2c(c1)O[C@@H](c1cccc(C(F)(F)F)c1)[C@H](OC(=O)Nc1ccc(OC(F)F)cc1)C2=O,11µM*,4%,8%,.
O=C1C=C(O)c2cccc3cccc1c23,-1%,18µM*,?,22
N#Cc1ccccc1NC(=O)CSc1ncn[nH]1,.,-4%,.,.
CCCOc1cccc(-c2nc3ccccc3c(=O)o2)c1,?,1%,-8%[15.4 µM],-84*
Cc1cc(C)nc(NS(=O)(=O)c2ccc(NC(=O)COc3ccc(C(C)(C)C)cc3)cc2)n1,.,0%,.,-86*
Cc1cc(NC(=O)COC(=O)CCNS(=O)(=O)c2c(Cl)cccc2Cl)no1,1%,-4%,-17%[15.4 µM],-69*
COc1ccc(C(c2c(C)[nH]n(C(N)=S)c2=O)C(C#N)C#N)cc1 (centres undefined),7%,0%,-29%,8
COc1ccc(CCNC(=O)CCCn2c(=O)c3cccn3c3cccnc32)cc1OC,.,7%,.,-6
CC1CCN(c2nnc(-c3cccs3)c3ccccc23)CC1,?,2%,-49%,-30
COc1cc(/C=C2\SC(=S)N(Nc3ncc(C(F)(F)F)cc3Cl)C2=O)ccc1O,-12%,0%,0%[15.4 µM],-74*
CCOC(=O)c1c(-c2ccccc2)oc2ccc(OCC)cc12,-9%,2%,9%,-13
O=C(O)CNC(=O)c1ccccc1I,.,.,.,11
C/C=C(/C(=C/C)c1ccc(OC(C)=O)cc1)c1ccc(OC(C)=O)cc1,.,.,.,-12
CC(CCc1ccccc1)NC(=O)COC(=O)c1ccc([N+](=O)[O-])cc1 (centres undefined),10%,1%,-115%,-6
COc1cc(NC(=O)C(C)Oc2ccccc2)ccc1NC(=O)COc1ccccc1 (centres undefined),40µM*,0%,-24%,-7
N#Cc1c(-c2ccc(Cl)cc2)cc(-c2cccs2)nc1SCC(=O)O,10µM*,4%,?,-23
CCOc1cc(C)c(C(C)C)cc1S(=O)(=O)n1ccnc1CC,.,6%,.,.
SMILES,gsp antag,RXFP1 ag,gsp agonist,RXFP1 antag
C=CC[n+]1c(-c2ccc(Cl)cc2Cl)csc1Nc1c(C)n(C)n(-c2ccccc2)c1=O,?,0%,2%,-68*
CC#C[C@]1(O)CC[C@H]2[C@@H]3CCC4=CC(=O)CCC4=C3[C@@H](c3ccc(N(C)C)cc3)C[C@@]21C,35µM*,3%,.,-36
COc1ccc(-c2nc(C)c(CCNC(=O)c3cccc(C)c3)s2)cc1OC,.,7%,.,.
Cc1sc2ncnc(N3CCC(C(=O)N(C)CC(=O)Nc4ccccc4Br)CC3)c2c1C,35µM*,6%,-107%,-37
Cc1ccc(NC2=NCC(=O)N2C2CCCC2)cc1,9%,0%,?,11
Cc1cc(-c2ccc(S(=O)(=O)Nc3ccccc3C)cc2)on1,.,0%,.,21
Clc1cccc(Cl)c1/C=C/c1nc2ccccc2[nH]1,28µM*,5%,-1%,6
N#CCCn1nc(-c2ccccc2)cc1Nc1ccccc1NC(=O)C(F)(F)F,-9%,0%,10%,.
Cc1cc(C(=O)COC(=O)Cn2cnc3c2c(=O)n(C)c(=O)n3C)c(C)n1C,22%,?,4µM*,2
Cc1ccc(C(=O)NCC(c2ccc3c(c2)OCO3)N2CCOCC2)cc1C (centres undefined),.,0%,.,-1
